These results are taken from PubChem BioAssay (NCI).

The panel holds about 79,000 compounds, 15% with a hit somewhere; the sample as a whole holds those more often. Values without a mark were called inactive. The source made the active and inactive calls. Cut-off read from the data, not from the text of the source: active = growth inhibition above about 70%; inactive = the rest.

The nature of one assay: NCI Yeast Anticancer Drug Screen. Data for the mlh1 rad18 strain (AID 175). Particulars: S. cerevisiae mlh1 rad18 strain growth inhibition; at 50.0 µM (retest, dose inferred, filed as 5.0); hits give high values. The gist of the method:
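Cells of a genetically altered yeast strain, deficient in DNA damage repair, were treated with compound. Their growth was then compared with that of vehicle-treated cultures to give inhibition.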
For `CN(C)CC(CN(C)C)C(=O)/C=C/c1ccc(Cl)cc1Cl`, the growth inhibition was 99% (active).

With `c1ccc2c(c1)ccn2CCc1c[nH]c2ccccc12`, the growth inhibition was 51%.

On to `CC(C)OC(=O)NNc1c(Cl)cc(Cl)cc1Cl`, for which the growth inhibition was 38%.

With `COc1ccc2nc3cccc([N+](=O)[O-])c3c(NCCNCCO)c2c1`, the growth inhibition was 98% (active).

Take `COc1ccc2c(c1)CCCC(Br)C2=O` (stereo unspecified): the growth inhibition is 73% (active).

As to `CCC(OC(C)=O)C1CC(C(C)C)CCC1C` (stereo unspecified), the growth inhibition is 19%.

In the case of `O=S(=O)(c1cccc(C(F)(F)F)c1)N1c2ccccc2-n2cccc2C1c1cccnc1` (stereo unspecified), the growth inhibition was 96% (active).

For the molecule `c1ccc(-c2cc(C3CO3)c3ccccc3n2)cc1` (stereo unspecified), the growth inhibition was 69%.

`COc1ccc(/C=C2\SC(=S)N(/C=C3\C(=O)N(c4ccccc4)N=C3C)C2=O)cc1OC`: the growth inhibition is 67%.

`CC1=CC(=C(c2ccc(N)c(C)c2)c2ccc(N)c(C)c2)C=CC1=N`: the growth inhibition was 94% (active).

In the case of `CC1C(c2ccccc2)SC(=N)N1C` (stereo unspecified), the growth inhibition is 52%.

For `CC(/C=C/c1ccc([N+](=O)[O-])o1)=N/N1CC(CN2CCOCC2)OC1=O` (stereo unspecified), the growth inhibition was 95% (active).

Regarding `C=CC(C)(C)N1C(=O)C(C(C)=O)=C(O)C1Cc1c[nH]c2ccccc12` (stereo unspecified), the growth inhibition was 86% (active).

In the case of `O=C1c2cccc3cccc(c23)C(=O)N1CCNCCN1C(=O)c2cccc3cccc(c23)C1=O`, the growth inhibition is 18%.

On to `Cc1ccc([N+](=O)[O-])c2c(NCCC[N+](C)(C)[O-])c3ccccc3nc12`, for which the growth inhibition was 82% (active).

Regarding `COC(=O)C(Cc1c[nH]c2ccccc12)N1CN(C)c2ccccc2C1=O` (stereo unspecified), the growth inhibition was 75% (active).

Regarding `O=C(/N=N/C(=O)Oc1ccccc1)Oc1ccccc1`, the growth inhibition was 98% (active).

Take `CC1(C)CC(=O)C(/C=N/c2nc(-c3ccc(Br)cc3)cs2)=C(O)C1`: the growth inhibition is 99% (active).

On to `CCOC(=O)/C(=C/c1cccc(Cl)c1)N(CC)CC`, for which the growth inhibition is 83% (active).

Regarding `CC(C)OC(=O)NNc1cccc(Cl)c1`, the growth inhibition was 96% (active).

As for `CCC(=O)C1=C(O)c2cc(OC)ccc2CC1C(=O)OC` (stereo unspecified), the growth inhibition was 90% (active).

Consider `O=S(=O)(NC1CCCC(c2ccccc2)C1)c1ccccc1` (stereo unspecified), for which the growth inhibition was 76% (active).

Turning to `COc1ccc2nc3cccc([N+](=O)[O-])c3c(NCCCCCC(=O)O)c2c1`, the growth inhibition is 98% (active).

Consider `CCO/C=C1\SC(=S)N(c2ccc(OCC)cc2)C1=O`, for which the growth inhibition is 76% (active).

With `COc1cc(OC)c(CSCC(NC(=O)OCC2c3ccccc3-c3ccccc32)C(=O)O)c(OC)c1` (stereo unspecified), the growth inhibition is 99% (active).

Take `COC(=O)c1ccccc1N=NNc1cccc(SC)c1`: the growth inhibition is 36%.

`CC1=NN(C(=O)c2ccccc2O)C(=O)/C1=C/c1ccco1`: the growth inhibition is 94% (active).

On to `COc1ccccc1NC(=O)c1ccc(Cl)cc1`, for which the growth inhibition was 11%.

Take `CC(C)=CCC/C(C)=C/CN1C(=O)C=CC1=O`: the growth inhibition is 98% (active).

As for `O=C1CSC(c2ccccc2)N1c1ccc(-c2ccc(-n3c(-c4ccccc4)nc4ccccc4c3=O)cc2)cc1` (stereo unspecified), the growth inhibition was 83% (active).

`N#CC1OB(O)c2ccccc21` (stereo unspecified): the growth inhibition is 7%.

On to `O=C(NCCNCCNC(=O)c1cc(-c2ccccc2)nc2ccccc12)c1cc(-c2ccccc2)nc2ccccc12`, for which the growth inhibition is 66%.

Take `Brc1ccc(B2Nc3ccccc3N2)cc1`: the growth inhibition was 87% (active).

The same assay, now with this note: S. cerevisiae mlh1 rad18 strain growth inhibition; at 50.0 µM; hits give high values.
For the molecule `CN(C)CC(CN(C)C)C(=O)/C=C/c1ccc(Cl)cc1Cl`, the growth inhibition is 45%.

With `c1ccc2c(c1)ccn2CCc1c[nH]c2ccccc12`, the growth inhibition is 91.4% (active).

Consider `CC(C)OC(=O)NNc1c(Cl)cc(Cl)cc1Cl`, for which the growth inhibition is 24.9%.

On to `COc1ccc2nc3cccc([N+](=O)[O-])c3c(NCCNCCO)c2c1`, for which the growth inhibition is 78.2% (active).

Consider `COc1ccc2c(c1)CCCC(Br)C2=O` (stereo unspecified), for which the growth inhibition is 92.4% (active).

Take `CCC(OC(C)=O)C1CC(C(C)C)CCC1C` (stereo unspecified): the growth inhibition was 27.6%.

Consider `O=S(=O)(c1cccc(C(F)(F)F)c1)N1c2ccccc2-n2cccc2C1c1cccnc1` (stereo unspecified), for which the growth inhibition was 95.5% (active).

With `c1ccc(-c2cc(C3CO3)c3ccccc3n2)cc1` (stereo unspecified), the growth inhibition is 95.8% (active).

Regarding `COc1ccc(/C=C2\SC(=S)N(/C=C3\C(=O)N(c4ccccc4)N=C3C)C2=O)cc1OC`, the growth inhibition is 76.2% (active).

In the case of `CC1=CC(=C(c2ccc(N)c(C)c2)c2ccc(N)c(C)c2)C=CC1=N`, the growth inhibition is 84.8% (active).

`CC1C(c2ccccc2)SC(=N)N1C` (stereo unspecified): the growth inhibition is -18.4%.

With `CC(/C=C/c1ccc([N+](=O)[O-])o1)=N/N1CC(CN2CCOCC2)OC1=O` (stereo unspecified), the growth inhibition was 93.5% (active).

For the molecule `C=CC(C)(C)N1C(=O)C(C(C)=O)=C(O)C1Cc1c[nH]c2ccccc12` (stereo unspecified), the growth inhibition was 68.5%.

`O=C1c2cccc3cccc(c23)C(=O)N1CCNCCN1C(=O)c2cccc3cccc(c23)C1=O`: the growth inhibition is 7.55%.

In the case of `Cc1ccc([N+](=O)[O-])c2c(NCCC[N+](C)(C)[O-])c3ccccc3nc12`, the growth inhibition is 45.1%.

`COC(=O)C(Cc1c[nH]c2ccccc12)N1CN(C)c2ccccc2C1=O` (stereo unspecified): the growth inhibition is 95.8% (active).

`O=C(/N=N/C(=O)Oc1ccccc1)Oc1ccccc1`: the growth inhibition is 49%.

On to `CC1(C)CC(=O)C(/C=N/c2nc(-c3ccc(Br)cc3)cs2)=C(O)C1`, for which the growth inhibition is 98.8% (active).

For the molecule `CCOC(=O)/C(=C/c1cccc(Cl)c1)N(CC)CC`, the growth inhibition was 78.2% (active).

With `CC(C)OC(=O)NNc1cccc(Cl)c1`, the growth inhibition is 98% (active).

For `CCC(=O)C1=C(O)c2cc(OC)ccc2CC1C(=O)OC` (stereo unspecified), the growth inhibition is 31.4%.

`O=S(=O)(NC1CCCC(c2ccccc2)C1)c1ccccc1` (stereo unspecified): the growth inhibition was 57.8%.

Turning to `COc1ccc2nc3cccc([N+](=O)[O-])c3c(NCCCCCC(=O)O)c2c1`, the growth inhibition is 82.6% (active).

Take `CCO/C=C1\SC(=S)N(c2ccc(OCC)cc2)C1=O`: the growth inhibition is 57.5%.

Consider `COc1cc(OC)c(CSCC(NC(=O)OCC2c3ccccc3-c3ccccc32)C(=O)O)c(OC)c1` (stereo unspecified), for which the growth inhibition is 98.4% (active).

Consider `COC(=O)c1ccccc1N=NNc1cccc(SC)c1`, for which the growth inhibition was 85.2% (active).

In the case of `CC1=NN(C(=O)c2ccccc2O)C(=O)/C1=C/c1ccco1`, the growth inhibition was 82.5% (active).

Regarding `COc1ccccc1NC(=O)c1ccc(Cl)cc1`, the growth inhibition was 0.15%.

`CC(C)=CCC/C(C)=C/CN1C(=O)C=CC1=O`: the growth inhibition was 99.3% (active).

Consider `O=C1CSC(c2ccccc2)N1c1ccc(-c2ccc(-n3c(-c4ccccc4)nc4ccccc4c3=O)cc2)cc1` (stereo unspecified), for which the growth inhibition was 82.7% (active).

On to `N#CC1OB(O)c2ccccc21` (stereo unspecified), for which the growth inhibition is 60.9%.

For the molecule `O=C(NCCNCCNC(=O)c1cc(-c2ccccc2)nc2ccccc12)c1cc(-c2ccccc2)nc2ccccc12`, the growth inhibition was 50.6%.

As to `Brc1ccc(B2Nc3ccccc3N2)cc1`, the growth inhibition is 82.5% (active).
